Source: PubChem BioAssay
Only some compounds are listed: those with a hit (about 9.2% of all), similar ones and a draw of the others.
NPC1 prom act: activators of NPC1 promoter; Huh7 NPC1 promoter luciferase reporter, 24 h; Potency, µM (titrated, usually from 9.22 µM), actives largely listed as activators; 320,000 compounds, 2.4% hits; AID 485313; note: nearly all actives have a fitted effect of over 60% in size
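Luminescence read-out of NPC1 promoter-driven luciferase in stably transfected Huh7 cells; compounds delivered in DMSO and left 24 h at 37C, 5% CO2, qHTS titration format.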
Rab9 promoter act: activators of Rab9 promoter; 320,000 compounds, 2.8% hits; Huh7 Rab9 promoter-luciferase reporter, luminescence, 24 h; Potency, µM (highest dose often 9.22 µM), most hits filed as activators; AID 485297; note: nearly all actives have a fitted effect of over 60% in size
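Stable Rab9-luc Huh7, 1500 cells/well, 2 h settle; cmpd in DMSO, 24 h, 37 °C/5% CO2; luciferase reagent 10 min RT; luminescence.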
FLuc counter: counter-screen for miR-21 project: firefly luciferase inhibitors or activators | purified FLuc, Km substrates, luminescence inhibition | Potency, µM (doses to about 57.5 µM), actives largely listed as inhibitors | 360,000 compounds, 6.9% hits; note: nearly all actives have a fitted effect of over 55% in size
Target sequence (P08659 whole entry, looked up): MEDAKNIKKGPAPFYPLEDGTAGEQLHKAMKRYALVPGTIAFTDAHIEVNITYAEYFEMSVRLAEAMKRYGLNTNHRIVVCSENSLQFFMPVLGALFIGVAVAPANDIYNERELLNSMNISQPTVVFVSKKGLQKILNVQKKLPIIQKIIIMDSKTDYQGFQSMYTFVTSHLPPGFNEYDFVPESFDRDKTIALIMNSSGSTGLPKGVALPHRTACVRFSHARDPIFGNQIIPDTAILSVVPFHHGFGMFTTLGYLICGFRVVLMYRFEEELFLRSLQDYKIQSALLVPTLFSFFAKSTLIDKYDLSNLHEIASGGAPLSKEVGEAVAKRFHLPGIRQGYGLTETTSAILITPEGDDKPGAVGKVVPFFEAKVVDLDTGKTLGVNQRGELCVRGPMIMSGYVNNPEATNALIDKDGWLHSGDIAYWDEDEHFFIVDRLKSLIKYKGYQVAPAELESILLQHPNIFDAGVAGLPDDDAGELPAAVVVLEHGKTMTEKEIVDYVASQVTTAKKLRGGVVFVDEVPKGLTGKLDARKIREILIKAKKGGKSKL
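Purified P. pyralis luciferase, 10 nM final, with Km-level 10 uM D-luciferin and 10 uM ATP in 50 mM Tris acetate pH 7.5, 10 mM Mg acetate, 0.01% Tween-20, 0.05% BSA; 6-point qHTS titration about 60 µM downward; luminescence read.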
SMN2 splice up: enhancers of SMN2 splice variant expression. 210,000 compounds, 2.8% hits. HEK293 SMN2-luciferase splicing reporter, luminescence, 30-36 h. AID 1458. Potency, µM (doses to about 46.1 µM), most hits filed as activators; note: nearly all actives have a fitted effect of over 55% in size
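HEK293 cells carry an SMN2 […]–luciferase reporter in which exon 7 inclusion puts luciferase in frame. Cells were plated 10-12 h before compound addition, then incubated 30-36 h at 37C. ONE-Glo luminescence was read; sodium butyrate at 4.5 mM final served as control.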
ELG1 repair inh: ELG1-dependent DNA repair inhibition. HEK293T ELG1-luciferase reporter, luminescence, 16 h; DNA damage induced by 5-fluorouridine. Potency, µM (doses to about 46.1 µM), actives largely listed as inhibitors. 330,000 compounds, 2.3% hits; note: nearly all actives have a fitted effect of over 55% in size
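Overnight (16 hr) co-exposure of 2,000 cells/well to 5-fluorouridine and compound at 37 °C preceded detection. Luciferase was quantified via ONE-Glo luminescence; loss of signal denotes inhibition.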
ELG1 genotox: inducers of genotoxicity in HEK293T ELG1-luciferase cells; HEK293T ELG1-luciferase reporter, luminescence, 16 h; Potency, µM (titrated, usually from 46 µM), usual class: activators; 330,000 compounds, 1.3% hits; AID 504466; note: nearly all actives have a fitted effect of over 60% in size
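HEK293T cells expressing luciferase-tagged ELG1 were exposed to compound or DMSO vehicle for 16 hr at 37 °C and 5% CO2. Luciferase activity was then measured with ONE-Glo after 30 min at room temperature.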
A number is an active result; . = inactive; ? = inconclusive; / = no result shown; [ ] = another dose, or the depositor's remark. Calls come from the whole dose curve; as a rule, active = well fitted curve in the direction sought with a large enough effect; inconclusive = small, poorly fitted or top-dose-only effect, or another doubt; inactive = no such curve, though single readings can be large; an effect the other way counts as inactive or inconclusive.

SMILES	NPC1 prom act	Rab9 promoter act	FLuc counter	SMN2 splice up	ELG1 repair inh	ELG1 genotox
O=C(c1cccc(F)c1)N1CCN(C(=O)c2cc(-c3ccc(Cl)cc3Cl)on2)CC1	.	.	11µM	/	?	.
Oc1ccc(-c2nc3ccccc3s2)cc1	2.82µM	2.82µM	1.9µM	/	?	3.66µM
CCC(=O)O[C@@]1(C(=O)SCF)[C@@H](C)C[C@H]2[C@@H]3C[C@@H](F)C4=CC(=O)C=C[C@@]4(C)[C@]3(F)[C@@H](O)C[C@]21C	/	/	/	.	/	/
COc1cc([N+](=O)[O-])ccc1N1C(=O)C2C3C=CC(C4CC34)C2C1=O (stereo not given)	.	.	13µM	.	.	.
Cc1ccc(CN2CCc3c(OCc4ccc(F)cc4)cccc3C2=O)cc1	.	.	.	.	5.8µM	.
CC(=O)c1cccc(NC(=O)c2cc3ccccn3n2)c1	1.8µM	4µM	3.4µM	.	?	18µM
CC(CC(=O)c1cccs1)CC(=O)c1cccs1	2.82µM	2.82µM	21.3µM	?	?	.
CC(=O)Nc1nc(-c2cccs2)cs1	?	.	?	.	?	.
CCN(CC)c1ccc(NC(=O)c2cc(Cl)ccc2OC)cc1	.	.	15.1µM	.	.	.
CCC(C)c1ccccc1NC(=O)c1cc2cccc([N+](=O)[O-])c2[nH]1 (stereo not given)	.	.	?	/	20.6µM	.
O=C(Nc1ccc(-c2cn3c(n2)SCC3)cc1)c1ccc2c(c1)OCO2	.	?	?	.	?	.
CC(C)(C)C(=O)Nc1ccccc1C(=O)OCC(=O)c1ccc2c(c1)OCCO2	.	.	6.7µM	.	.	.
Cc1cccc(NC(=O)c2nc[nH]c2C(=O)NCCCCCNC(=O)OC(C)(C)C)c1	.	.	.	/	21µM	.
CCCCNC(=O)c1cc(-c2ccc(F)cc2)on1	3.5µM	4µM	9.5µM	25µM	?	?
CN(C)c1ccc(C(=O)OCC(=O)NCCC2=CCCCC2)cc1	.	.	.	.	.	.
COc1ccc(NC(=O)N2CCN3CCCCC3C2)cc1OC (stereo not given)	/	/	.	/	/	/
CNc1ccc(Br)cc(C(=O)/C=C/c2ccc(OC)cc2OC)c1=O	.	.	12µM	.	?	.
COc1ccccc1N(C)S(=O)(=O)c1ccc(Cl)c(C(=O)NC2=NCCS2)c1	.	?	.	.	.	.
Clc1ccc(Oc2cnc3ccccc3n2)cc1	.	.	?	.	?	.
O=C(Nc1cccc(-c2cn3cccnc3n2)c1)Nc1ccccc1F	.	?	13µM	.	?	.
O=C1CCN(Cc2ccccc2)CCN1CCOc1ccccc1	?	3.5µM	24µM	/	?	.
COC(=O)C1CCN(C(=O)c2ccc3nc(-c4cccc(OC)c4)oc3c2)CC1	1.8µM	2µM	21µM	/	?	?
COc1ccc(/C=N/NC(=O)CN(C)S(=O)(=O)c2ccc(NC(C)=O)cc2)cc1	.	.	?	/	.	.
CCOc1ccc(-n2nc3ccc(NC(=O)Cc4ccccc4)cc3n2)cc1	/	/	.	.	/	/
Cc1ccc(Nc2nc(-c3ccncc3)cs2)cc1	2.2µM	1.3µM	0.95µM	/	?	?
SMILES	NPC1 prom act	Rab9 promoter act	FLuc counter	SMN2 splice up	ELG1 repair inh	ELG1 genotox
O=C(CN1C(=O)NC2(CCCC2)C1=O)NNC(=O)c1ccc(Cl)cc1	.	.	.	/	.	.
COc1ccccc1C(=O)NC(=O)COC(=O)c1ncc(Cl)c(Cl)c1Cl	.	.	.	/	?	.
O=C1CCCC/C1=N\Nc1ccc(C2CCCCC2)cc1	.	?	1.7µM	/	?	4.6µM
Cc1ccc2nc(NC(=O)C3CCCN(S(=O)(=O)c4cccc5nonc45)C3)sc2c1 (stereo not given)	.	.	.	/	7.3µM	.
COc1ccc(CCN2CC(C(=O)N3CCC(OC)CC3)CCC2=O)cc1 (stereo not given)	.	.	.	/	.	.
Cc1cc(NC(=O)CCCN2C(=O)/C(=C/c3ccccc3Cl)SC2=S)no1	.	.	.	/	?	.
Cc1noc(C)c1NC(=O)N(C)C[C@@H]1Oc2ccc(NC(=O)CCC(F)(F)F)cc2CC(=O)N([C@@H](C)CO)C[C@@H]1C	/	/	/	/	.	.
COc1ccc(-c2ccc3c(N)c(C(=O)c4ccc(OC)c(OC)c4)sc3n2)cc1	.	.	.	.	?	.
Cc1ccccc1NC(=O)C1Cc2ccccc2CN1C(=O)c1ccco1 (stereo not given)	2.8µM	?	?	/	?	23µM
